Data on 1 sequence can be found in publication PMC7862700, “An all-to-all approach to the identification of sequence-specific readers for epigenetic DNA modifications on cytosine”.

Holding throughout (assay): DAPPL (digital affinity profiling via proximity ligation, sequencing); 10 mM Tris-HCl pH 7.5, 50 mM NaCl, 1 mM DTT, 4% glycerol, room temperature, 30 min; GST-TFs on glutathione beads, 16-mer random dsDNA library, 0.1% formaldehyde crosslink after washing; high values mean tight binding
For one assay, the target named is T1, FEV (Homo sapiens, UniProt Q99581 1-238).
T1 sequence: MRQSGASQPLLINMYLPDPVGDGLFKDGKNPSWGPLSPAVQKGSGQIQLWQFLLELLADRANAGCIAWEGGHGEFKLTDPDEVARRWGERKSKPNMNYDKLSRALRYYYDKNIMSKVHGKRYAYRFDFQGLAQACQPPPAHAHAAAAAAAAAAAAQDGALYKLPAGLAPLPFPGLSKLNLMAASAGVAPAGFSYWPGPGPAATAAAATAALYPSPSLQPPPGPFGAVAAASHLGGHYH
Conditions: protein: recombinant; tags: N-terminal GST; dsDNA, one strand shown. An outline of the steps: (§1)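 Pools were built from human transcription factors expressed in yeast as GST fusions, captured on glutathione beads and DNA-barcoded, along with a tag-only sample. Incubation with 200 nmole of a 16-mer random double-stranded DNA library lasted 30 min at room temperature in Tris/NaCl/DTT/glycerol buffer, and was followed by washing, 0.1% formaldehyde crosslinking, proximity ligation, PCR amplification and Illumina NextSeq500 sequencing. Binding signal is the quotient of each hexamer's read frequency for a factor and its frequency for the tag-only sample.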

The target in another assay is ETV5 (Homo sapiens, UniProt P41161 1-510). Conditions: protein: recombinant; tags: N-terminal GST; dsDNA, one strand shown. In outline: as §1
Chain of ETV5 (P41161 whole entry): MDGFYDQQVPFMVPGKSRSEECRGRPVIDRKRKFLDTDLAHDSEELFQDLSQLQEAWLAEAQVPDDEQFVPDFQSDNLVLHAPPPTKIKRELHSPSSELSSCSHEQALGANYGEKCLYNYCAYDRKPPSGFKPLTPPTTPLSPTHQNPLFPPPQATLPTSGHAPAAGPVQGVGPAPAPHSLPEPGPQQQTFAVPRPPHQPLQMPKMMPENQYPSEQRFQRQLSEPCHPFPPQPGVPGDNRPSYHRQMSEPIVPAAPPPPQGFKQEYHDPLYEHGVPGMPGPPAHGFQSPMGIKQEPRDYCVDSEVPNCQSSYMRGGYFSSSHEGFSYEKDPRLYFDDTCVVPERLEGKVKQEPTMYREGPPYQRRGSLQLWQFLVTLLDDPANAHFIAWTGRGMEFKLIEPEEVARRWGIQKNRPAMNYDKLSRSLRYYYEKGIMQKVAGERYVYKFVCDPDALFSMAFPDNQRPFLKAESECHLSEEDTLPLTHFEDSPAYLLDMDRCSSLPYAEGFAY
A further assay has as its target HSF1 (Homo sapiens, UniProt Q00613 1-529). Conditions: protein: recombinant; tags: N-terminal GST; chain copies: 3; dsDNA, one strand shown. An outline of the steps: as §1
The target in a further assay is T2, SPIC (Homo sapiens, UniProt Q8N5J4 1-248).
T2 sequence: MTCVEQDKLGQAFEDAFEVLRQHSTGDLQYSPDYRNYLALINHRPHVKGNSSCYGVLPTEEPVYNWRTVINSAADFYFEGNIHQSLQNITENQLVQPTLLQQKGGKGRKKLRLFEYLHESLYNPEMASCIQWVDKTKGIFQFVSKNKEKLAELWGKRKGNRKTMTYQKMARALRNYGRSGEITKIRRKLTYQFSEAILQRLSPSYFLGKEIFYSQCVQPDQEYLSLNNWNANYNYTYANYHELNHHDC
Conditions: protein: recombinant; tags: N-terminal GST; dsDNA, one strand shown. In outline: as §1

A further assay addresses ELF4 (Homo sapiens, UniProt Q99607 1-663). Conditions: protein: recombinant; tags: N-terminal GST; dsDNA, one strand shown. An outline of the steps: as §1
The target of a further assay is T3, ELK4 (Homo sapiens, UniProt P28324-2 1-405).
T3 sequence: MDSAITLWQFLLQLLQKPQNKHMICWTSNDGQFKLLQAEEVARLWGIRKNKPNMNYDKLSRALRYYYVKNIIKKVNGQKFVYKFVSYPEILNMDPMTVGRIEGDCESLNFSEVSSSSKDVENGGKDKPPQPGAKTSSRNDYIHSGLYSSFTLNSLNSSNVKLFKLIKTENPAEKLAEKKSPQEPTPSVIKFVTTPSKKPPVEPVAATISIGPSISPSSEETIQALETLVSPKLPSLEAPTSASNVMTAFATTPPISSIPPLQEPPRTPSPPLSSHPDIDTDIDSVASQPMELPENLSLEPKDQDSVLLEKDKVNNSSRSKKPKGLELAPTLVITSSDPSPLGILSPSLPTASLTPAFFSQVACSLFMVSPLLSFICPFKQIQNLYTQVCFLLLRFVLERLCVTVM
Conditions: protein: recombinant; tags: N-terminal GST; dsDNA, one strand shown. An outline of the steps: as §1

In the next assay the target is T4, ETV2 (Homo sapiens, UniProt O00321 1-342).
T4 sequence: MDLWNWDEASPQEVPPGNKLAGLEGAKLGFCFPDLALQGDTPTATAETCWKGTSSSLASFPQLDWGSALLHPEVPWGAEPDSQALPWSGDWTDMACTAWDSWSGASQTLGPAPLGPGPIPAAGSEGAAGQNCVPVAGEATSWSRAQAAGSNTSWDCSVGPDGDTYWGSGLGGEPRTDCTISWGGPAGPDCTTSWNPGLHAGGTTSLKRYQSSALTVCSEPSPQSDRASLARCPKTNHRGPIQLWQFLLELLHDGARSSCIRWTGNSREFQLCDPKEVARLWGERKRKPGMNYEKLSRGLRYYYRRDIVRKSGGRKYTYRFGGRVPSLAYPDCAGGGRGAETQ
Conditions: protein: recombinant; tags: N-terminal GST; dsDNA, one strand shown. An outline of the steps: as §1

In a further assay the target is T5, ELF3 (Homo sapiens, UniProt P78545 1-371).
T5 sequence: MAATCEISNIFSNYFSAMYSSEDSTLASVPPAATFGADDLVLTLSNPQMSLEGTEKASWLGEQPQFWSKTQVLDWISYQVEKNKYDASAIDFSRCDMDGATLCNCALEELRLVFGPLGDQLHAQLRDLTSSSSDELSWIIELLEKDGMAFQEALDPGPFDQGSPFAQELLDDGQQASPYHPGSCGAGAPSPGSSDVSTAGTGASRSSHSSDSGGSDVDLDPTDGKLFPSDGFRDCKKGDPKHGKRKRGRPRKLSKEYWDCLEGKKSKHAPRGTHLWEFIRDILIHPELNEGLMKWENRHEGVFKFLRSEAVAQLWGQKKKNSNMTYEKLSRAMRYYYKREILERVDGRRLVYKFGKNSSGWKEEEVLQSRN
Conditions: protein: recombinant; tags: N-terminal GST; dsDNA, one strand shown. In outline: as §1

The next assay concerns the target CRX (Homo sapiens, UniProt O43186 1-299). Conditions: protein: recombinant; tags: N-terminal GST; dsDNA, one strand shown. An outline of the steps:
as §1

The next assay has as its target ETV1 (Homo sapiens, UniProt P50549 1-477). Conditions: protein: recombinant; tags: N-terminal GST; dsDNA, one strand shown. An outline of the steps:
as §1

In another assay the target is T6, ERF (Homo sapiens, UniProt P50548 1-548).
T6 sequence: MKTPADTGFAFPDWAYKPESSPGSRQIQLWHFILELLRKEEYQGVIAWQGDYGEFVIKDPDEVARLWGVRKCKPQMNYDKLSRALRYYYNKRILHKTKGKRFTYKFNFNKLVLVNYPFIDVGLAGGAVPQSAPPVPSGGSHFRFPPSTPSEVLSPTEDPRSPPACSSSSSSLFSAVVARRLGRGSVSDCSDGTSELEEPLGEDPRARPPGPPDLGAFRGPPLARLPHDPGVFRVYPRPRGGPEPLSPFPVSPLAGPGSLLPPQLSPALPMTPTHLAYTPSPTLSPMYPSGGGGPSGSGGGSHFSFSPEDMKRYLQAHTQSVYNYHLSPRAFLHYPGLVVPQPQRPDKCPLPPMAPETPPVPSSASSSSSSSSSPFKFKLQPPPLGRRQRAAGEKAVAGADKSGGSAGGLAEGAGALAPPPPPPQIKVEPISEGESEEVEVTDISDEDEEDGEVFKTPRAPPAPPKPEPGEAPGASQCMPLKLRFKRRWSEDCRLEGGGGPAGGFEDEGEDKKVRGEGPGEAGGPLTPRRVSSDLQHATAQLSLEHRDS
Conditions: protein: recombinant; tags: N-terminal GST; dsDNA, one strand shown. In outline:
as §1

The target of another assay is T7, ETV3L (Homo sapiens, UniProt Q6ZN32 1-361).
T7 sequence: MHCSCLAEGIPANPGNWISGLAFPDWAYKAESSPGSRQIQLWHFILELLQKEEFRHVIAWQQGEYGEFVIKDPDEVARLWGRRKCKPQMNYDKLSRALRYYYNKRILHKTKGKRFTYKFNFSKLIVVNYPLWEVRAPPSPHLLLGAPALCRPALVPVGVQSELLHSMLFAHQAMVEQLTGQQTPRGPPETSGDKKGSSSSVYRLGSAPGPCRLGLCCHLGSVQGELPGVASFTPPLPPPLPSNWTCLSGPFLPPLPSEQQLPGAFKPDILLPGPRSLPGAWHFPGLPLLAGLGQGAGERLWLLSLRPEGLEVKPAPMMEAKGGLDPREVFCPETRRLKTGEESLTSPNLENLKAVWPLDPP
Conditions: protein: recombinant; tags: N-terminal GST; dsDNA, one strand shown. In outline:
as §1

The next assay concerns the target T8, ETS2 (Homo sapiens, UniProt P15036 1-469).
T8 sequence: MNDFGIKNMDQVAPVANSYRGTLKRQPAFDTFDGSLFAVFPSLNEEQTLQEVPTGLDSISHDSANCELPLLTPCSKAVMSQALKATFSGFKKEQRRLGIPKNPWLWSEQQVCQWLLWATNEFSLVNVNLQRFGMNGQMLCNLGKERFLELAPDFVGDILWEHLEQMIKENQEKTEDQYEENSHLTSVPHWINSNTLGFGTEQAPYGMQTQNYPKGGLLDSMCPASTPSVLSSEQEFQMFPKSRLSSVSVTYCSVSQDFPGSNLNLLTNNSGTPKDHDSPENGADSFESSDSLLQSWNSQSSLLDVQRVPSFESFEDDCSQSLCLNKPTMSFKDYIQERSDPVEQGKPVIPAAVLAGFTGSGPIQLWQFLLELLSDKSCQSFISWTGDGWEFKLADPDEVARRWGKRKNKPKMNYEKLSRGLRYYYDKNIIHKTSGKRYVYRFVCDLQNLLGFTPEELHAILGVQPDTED
Conditions: protein: recombinant; tags: N-terminal GST; dsDNA, one strand shown. An outline of the steps: as §1

A further assay has as its target T9, SPDEF (Homo sapiens, UniProt O95238 1-335).
T9 sequence: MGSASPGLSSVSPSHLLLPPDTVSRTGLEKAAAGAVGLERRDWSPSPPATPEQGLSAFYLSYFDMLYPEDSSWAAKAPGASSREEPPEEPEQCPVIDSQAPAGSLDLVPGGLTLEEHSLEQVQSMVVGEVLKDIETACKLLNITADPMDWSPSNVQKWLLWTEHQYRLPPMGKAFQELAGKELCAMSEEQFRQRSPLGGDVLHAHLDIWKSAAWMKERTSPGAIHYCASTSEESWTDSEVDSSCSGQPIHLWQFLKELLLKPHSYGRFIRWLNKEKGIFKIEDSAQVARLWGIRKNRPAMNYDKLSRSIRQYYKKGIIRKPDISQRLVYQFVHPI
Conditions: protein: recombinant; tags: N-terminal GST; dsDNA, one strand shown. An outline of the steps:
as §1

The next assay deals with T10, ETV7 (Homo sapiens, UniProt Q9Y603 1-341).
T10 sequence: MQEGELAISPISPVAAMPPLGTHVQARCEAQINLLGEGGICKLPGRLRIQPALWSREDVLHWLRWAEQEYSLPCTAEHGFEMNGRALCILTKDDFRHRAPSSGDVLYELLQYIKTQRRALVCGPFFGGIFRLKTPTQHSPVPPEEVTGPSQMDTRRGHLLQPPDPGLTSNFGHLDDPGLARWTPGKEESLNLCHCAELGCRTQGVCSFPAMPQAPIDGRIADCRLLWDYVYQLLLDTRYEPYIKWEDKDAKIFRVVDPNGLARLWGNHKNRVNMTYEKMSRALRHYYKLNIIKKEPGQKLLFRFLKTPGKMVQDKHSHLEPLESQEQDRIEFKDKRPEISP
Conditions: protein: recombinant; tags: N-terminal GST; dsDNA, one strand shown. An outline of the steps:
as §1

For a further assay, the target named is T11, ELF5 (Homo sapiens, UniProt Q9UKW6-2 1-255).
T11 sequence: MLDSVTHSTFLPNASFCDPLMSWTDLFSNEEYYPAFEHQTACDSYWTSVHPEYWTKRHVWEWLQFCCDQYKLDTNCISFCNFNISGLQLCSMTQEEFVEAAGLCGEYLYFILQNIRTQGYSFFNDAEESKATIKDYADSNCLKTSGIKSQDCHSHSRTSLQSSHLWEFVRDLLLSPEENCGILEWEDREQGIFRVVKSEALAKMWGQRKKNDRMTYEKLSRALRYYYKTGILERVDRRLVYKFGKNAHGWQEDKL
Conditions: protein: recombinant; tags: N-terminal GST; dsDNA, one strand shown. An outline of the steps: as §1

The next assay has as its target T12, ETV3 (Homo sapiens, UniProt P41162-2 1-143).
T12 sequence: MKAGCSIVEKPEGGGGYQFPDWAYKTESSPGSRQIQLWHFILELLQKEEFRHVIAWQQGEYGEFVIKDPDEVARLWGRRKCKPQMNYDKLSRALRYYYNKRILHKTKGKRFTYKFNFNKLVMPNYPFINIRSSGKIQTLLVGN
Conditions: protein: recombinant; tags: N-terminal GST; dsDNA, one strand shown. An outline of the steps:
as §1

For a further assay, the target named is ETV6 (Homo sapiens, UniProt P41212 1-452). Conditions: protein: recombinant; tags: N-terminal GST; dsDNA, one strand shown. An outline of the steps:
as §1

Chain of CRX (O43186 whole entry): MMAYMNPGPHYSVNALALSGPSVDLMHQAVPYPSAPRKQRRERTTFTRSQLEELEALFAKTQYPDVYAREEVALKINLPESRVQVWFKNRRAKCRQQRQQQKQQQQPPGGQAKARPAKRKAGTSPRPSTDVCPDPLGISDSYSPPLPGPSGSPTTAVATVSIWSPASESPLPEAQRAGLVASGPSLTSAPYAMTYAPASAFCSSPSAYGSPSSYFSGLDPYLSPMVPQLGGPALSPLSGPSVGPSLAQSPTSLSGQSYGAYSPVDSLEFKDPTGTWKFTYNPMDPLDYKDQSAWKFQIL
Chain of HSF1 (Q00613 whole entry): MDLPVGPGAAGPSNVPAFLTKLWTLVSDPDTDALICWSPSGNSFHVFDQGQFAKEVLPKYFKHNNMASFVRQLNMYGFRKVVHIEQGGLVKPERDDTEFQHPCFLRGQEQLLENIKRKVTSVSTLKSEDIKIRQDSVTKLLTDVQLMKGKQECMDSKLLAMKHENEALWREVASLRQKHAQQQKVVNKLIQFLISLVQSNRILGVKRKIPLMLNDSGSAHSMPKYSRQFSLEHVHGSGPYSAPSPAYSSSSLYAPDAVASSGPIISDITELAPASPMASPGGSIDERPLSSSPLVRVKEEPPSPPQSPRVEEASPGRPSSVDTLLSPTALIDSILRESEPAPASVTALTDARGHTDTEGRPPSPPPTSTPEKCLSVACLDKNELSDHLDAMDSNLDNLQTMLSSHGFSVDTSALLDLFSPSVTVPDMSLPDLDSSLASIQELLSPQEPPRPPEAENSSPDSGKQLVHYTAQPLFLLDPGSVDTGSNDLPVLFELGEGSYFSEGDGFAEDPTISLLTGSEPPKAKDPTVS
Chain of ELF4 (Q99607 whole entry): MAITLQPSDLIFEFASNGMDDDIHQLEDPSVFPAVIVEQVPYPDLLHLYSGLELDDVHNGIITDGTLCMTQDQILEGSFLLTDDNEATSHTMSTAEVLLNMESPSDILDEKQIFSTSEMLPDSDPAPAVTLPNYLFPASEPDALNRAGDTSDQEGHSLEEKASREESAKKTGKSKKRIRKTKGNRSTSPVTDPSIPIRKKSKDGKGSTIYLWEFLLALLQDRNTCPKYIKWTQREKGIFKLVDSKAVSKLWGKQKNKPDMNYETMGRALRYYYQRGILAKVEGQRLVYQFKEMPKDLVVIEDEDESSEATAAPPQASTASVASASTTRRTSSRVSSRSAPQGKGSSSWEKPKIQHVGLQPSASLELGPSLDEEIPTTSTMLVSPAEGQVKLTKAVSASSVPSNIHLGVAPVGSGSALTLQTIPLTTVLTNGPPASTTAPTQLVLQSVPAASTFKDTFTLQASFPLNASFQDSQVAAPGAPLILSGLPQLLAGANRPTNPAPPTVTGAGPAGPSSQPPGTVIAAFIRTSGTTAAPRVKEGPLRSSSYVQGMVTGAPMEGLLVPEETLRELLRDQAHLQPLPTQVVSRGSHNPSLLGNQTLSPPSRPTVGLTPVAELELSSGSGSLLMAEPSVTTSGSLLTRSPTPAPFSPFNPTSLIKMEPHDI
Chain of ETV1 (P50549 whole entry): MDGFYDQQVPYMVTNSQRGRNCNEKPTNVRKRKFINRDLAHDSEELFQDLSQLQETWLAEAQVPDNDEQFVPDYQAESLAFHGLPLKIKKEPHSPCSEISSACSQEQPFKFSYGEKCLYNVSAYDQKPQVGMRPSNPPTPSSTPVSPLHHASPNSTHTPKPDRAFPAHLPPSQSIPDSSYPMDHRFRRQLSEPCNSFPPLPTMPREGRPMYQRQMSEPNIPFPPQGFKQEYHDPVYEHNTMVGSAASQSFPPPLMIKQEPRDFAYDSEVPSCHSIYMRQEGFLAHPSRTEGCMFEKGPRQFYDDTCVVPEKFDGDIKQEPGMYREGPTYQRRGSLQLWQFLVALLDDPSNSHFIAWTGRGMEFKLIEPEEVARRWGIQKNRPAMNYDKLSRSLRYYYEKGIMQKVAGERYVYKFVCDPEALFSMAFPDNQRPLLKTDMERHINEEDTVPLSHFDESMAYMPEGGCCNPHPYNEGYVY
Chain of ETV6 (P41212 whole entry): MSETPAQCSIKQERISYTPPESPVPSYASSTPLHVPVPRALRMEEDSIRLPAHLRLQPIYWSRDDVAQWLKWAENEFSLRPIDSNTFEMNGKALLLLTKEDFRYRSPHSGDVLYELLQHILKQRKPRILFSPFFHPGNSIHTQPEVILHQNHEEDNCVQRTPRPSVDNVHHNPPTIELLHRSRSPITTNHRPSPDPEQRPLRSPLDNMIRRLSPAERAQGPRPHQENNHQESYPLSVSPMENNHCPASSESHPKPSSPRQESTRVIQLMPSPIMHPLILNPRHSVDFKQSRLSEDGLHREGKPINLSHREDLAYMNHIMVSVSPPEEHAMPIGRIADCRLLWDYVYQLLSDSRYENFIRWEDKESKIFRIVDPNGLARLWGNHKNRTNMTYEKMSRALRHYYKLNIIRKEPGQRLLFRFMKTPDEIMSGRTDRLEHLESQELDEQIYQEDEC

Turning to AAAGCA, the binding signal is 1.07 fold enrichment (6-mer frequency, TF over GST control) with FEV; 1.06 fold enrichment (6-mer frequency, TF over GST control) with ETV5; 1.04 fold enrichment (6-mer frequency, TF over GST control) with HSF1; 1.01 fold enrichment (6-mer frequency, TF over GST control) with SPIC; 1.09 fold enrichment (6-mer frequency, TF over GST control) in the assay with ELF4; 1.14 fold enrichment (6-mer frequency, TF over GST control) with ELK4. Moreover, the binding signal was 1.11 fold enrichment (6-mer frequency, TF over GST control) in the assay with ETV2; 1.02 fold enrichment (6-mer frequency, TF over GST control) with ELF3; 1.06 fold enrichment (6-mer frequency, TF over GST control) in the assay with CRX; 1.06 fold enrichment (6-mer frequency, TF over GST control) in the assay with ETV1; 1.1 fold enrichment (6-mer frequency, TF over GST control) with ERF; 1.1 fold enrichment (6-mer frequency, TF over GST control) in the assay with ETV3L. For the same sequence, the binding signal in the assay with ETS2 was 1.05 fold enrichment (6-mer frequency, TF over GST control); in the assay with SPDEF, 1.06 fold enrichment (6-mer frequency, TF over GST control); with ETV7, 1.15 fold enrichment (6-mer frequency, TF over GST control); in the assay with ELF5 it was 1.07 fold enrichment (6-mer frequency, TF over GST control); with ETV3, 1.07 fold enrichment (6-mer frequency, TF over GST control); with ETV6 it was 1.05 fold enrichment (6-mer frequency, TF over GST control).
